In PubChem BioAssay (Tox21):
Activity calls are given as the source filed them. The call rests on the fitted dose curve.

Assay: G protein-coupled receptor (GPCR) small molecule agonists, calcium flux assay: HEK293 wild type cell line counter screen (AID 1920065)
Conditions: HEK293 WT calcium flux, fluorescence, agonist mode; series mostly up to 57.6 µM; activation: at the top concentration
Description: U.S. Tox21 Program National Center for Advancing Translational Sciences [NCATS] Division of Preclinical Innovation [DPI] U.S. Environmental Protection Agency [EPA] National Institutes of Environmental Health Sciences [NIEHS] National Toxicology Program [NTP] U.S. Food and Drug Administration [FDA] Assay overview: The increased intracellular calcium release that occurred upon G protein-coupled receptor (GPCR) activation led to the frequent use of calcium flux assays to detect GPCR activation. For the purpose of studying and screening compounds that may activate GPCR, receptor-overexpressing models were typically generated using Hek293 wild-type (WT) cells. In order to eliminate the compounds that may have induced calcium release for non-specific activation, a counter-assay utilizing calcium flux on Hek293 WT cells was performed. The data were formulated in order to serve as a control for any calcium flux detection utilizing Hek293 cells with either GPCR overexpression or gene modification. The procurement of Hek293 WT cells from ATCC. Fluorescence intensity can be utilized to determine the activation of the compound in a calcium flux assay. As a counter control, this cell line was utilized to screen the Tox21 10K compound library.
Assay Protocol Summary: Hek293 cells were dispensed at 1500cells/4uL/well in 1536-well black wall/clear bottom plates using a multidrop dispenser. After the assay plates were incubated at a 37 C/5% CO2 incubator for 18 hours, 4 uL of Calcium Dye Solution was added to each well. The plates were incubated at 37 C for 1 hour. For agonist mode, 23 nL of compounds dissolved in DMSO, positive control (ATP) or DMSO only was transferred to the assay plate by a pin tool station. The fluorescence intensity in the plates was measured using FDSS 7000EX kinetic plate reader with a filter set of Ex/Em=480/540 for 3 min at 1 sec intervals. Each test compound was measured at 15 concentrations and in triplicates.
On the % scale 0 is the no-effect control and ±100 the full control effect.

Question: Which “activation” value does the source give for COc1ccc(OC)c(NC(=O)CC(C)=O)c1 here?
Answer: Its value is -0.491% (inactive).

Question: With Nc1ccc(C(=O)N2CC3CC(CN(Cc4ccccc4)C3)C2)cc1 as the molecule, how does the “activation” value read?
Answer: Its value is -0.149% [at 26.5 µM] (inactive).

Question: For CCOC(=O)C(=O)OCC, which “activation” value is on record?
Answer: The value was -1.48% (inactive).

Question: Which “activation” value does the source give for CCCCOC(=O)C(C)CC (stereo not given) here?
Answer: The value was 1.94% (inactive).

Question: Which “activation” value does the source give for CC(O)CN(CCCN(C)C)CCCN(C)C (stereo not given) here?
Answer: Its value is -0.582% (inactive).

Question: With Cc1ccc2cccnc2c1 as the molecule, how does the “activation” value read?
Answer: Its value is -0.0695% (inactive).

Question: With CCOC(=O)N1CCC(n2c(=O)[nH]c3cc(Cl)ccc32)CC1 as the molecule, how does the “activation” value read?
Answer: The value was 0.0086% [at 26.5 µM] (inactive).

Question: For CN(C)c1ccc(C(c2ccccc2)c2ccc(N(C)C)cc2)cc1, which “activation” value is on record?
Answer: The value was 0.351% (inactive).

Question: Which “activation” value does the source give for CN1CCC(=C2c3ccccc3CCc3sccc32)CC1 here?
Answer: Its value is 0.37% [at 26.5 µM] (inactive).

Question: For CC1=C(C(=O)OC(C)C)C(c2cccc([N+](=O)[O-])c2)C(C(=O)OC2CN(C(c3ccccc3)c3ccccc3)C2)=C(N)N1 (stereo not given), which “activation” value is on record?
Answer: Its value is 0.786% [at 26.5 µM] (inactive).

Question: With Oc1ccc(Oc2ccccc2)cc1 as the molecule, how does the “activation” value read?
Answer: Its value is -1.21% (inactive).

Question: For O=c1c(O)c(-c2ccc(O)cc2O)oc2cc(O)cc(O)c12, which “activation” value is on record?
Answer: The value was 0.0326% (inactive).

Question: For Cc1ccc2oc(CN(Cc3ccccc3)C(=O)Nc3c(F)cc(F)cc3F)c(-c3ccc(Cl)cc3)c2c1, which “activation” value is on record?
Answer: The value was 3.35% (inactive).

Question: With CC(C)(C#N)Nc1nc(Cl)nc(NC2CC2)n1 as the molecule, how does the “activation” value read?
Answer: Its value is -1.32% (inactive).

Question: Which “activation” value does the source give for Cc1cc(C)c(O)c(C(C)(C)C)c1 here?
Answer: Its value is -1.15% (inactive).

Question: Which “activation” value does the source give for CN(C)[C@@H]1C(=O)C(C(=O)NCN2CCCC2)=C(O)[C@@]2(O)C(=O)C3=C(O)c4c(O)cccc4[C@@](C)(O)C3C[C@@H]12 (stereo not given in full) here?
Answer: The value was 0.927% [at 26.5 µM] (inactive).

Question: Which “activation” value does the source give for CCC1(C)C(=O)N(Cl)C(=O)N1Cl (stereo not given) here?
Answer: Its value is -0.411% (inactive).

Question: With C[N+]1(C)CCC(=C(c2ccccc2)c2ccccc2)CC1 as the molecule, how does the “activation” value read?
Answer: The value was -0.23% [at 26.5 µM] (inactive).

Question: With OCCCO as the molecule, how does the “activation” value read?
Answer: The value was -0.306% (inactive).

Question: Which “activation” value does the source give for CCCC(c1cc(C(C)(C)C)c(O)cc1C)c1cc(C(C)(C)C)c(O)cc1C here?
Answer: Its value is 1.29% (inactive).

Question: With COc1ccc(/C(C)=C/C(=O)O)c(OC)c1 as the molecule, how does the “activation” value read?
Answer: The value was -0.104% [at 26.5 µM] (inactive).

Question: Which “activation” value does the source give for COC(=O)C(c1ccccc1Cl)N1CCc2sccc2C1 (stereo not given) here?
Answer: Its value is -1.17% [at 26.5 µM] (inactive).

Question: Which “activation” value does the source give for C[C@H](CCC(=O)NCC(=O)O)[C@H]1CC[C@H]2[C@@H]3[C@H](O)C[C@@H]4C[C@H](O)CC[C@]4(C)[C@H]3C[C@H](O)[C@]12C here?
Answer: The value was 1.02% (inactive).

Question: With CC(CO)(CO)C(=O)O as the molecule, how does the “activation” value read?
Answer: The value was -0.12% (inactive).

Question: Which “activation” value does the source give for CC(C)(C)c1ccccc1 here?
Answer: Its value is 0.0917% (inactive).

Question: For C1=CCCC1, which “activation” value is on record?
Answer: The value was -3.49% (inactive).

Question: Which “activation” value does the source give for COc1ccc2c(c1)c(CC(=O)OCC(=O)O)c(C)n2C(=O)c1ccc(Cl)cc1 here?
Answer: The value was -1.52% [at 26.5 µM] (inactive).

Question: Which activation does the source give for COC(=O)C1CC(=O)C(C(=O)OC)CC1=O (stereo not given) here?
Answer: Its activation is -0.0233% [at 5.23 µM] (inactive).

Question: For CCCC1CCC(=O)O1 (stereo not given), which “activation” value is on record?
Answer: Its value is -0.598% (inactive).

Question: Which “activation” value does the source give for CC(C)(O)c1ccc(CNC(=O)c2cccnc2Oc2ccc3nonc3c2)cc1 here?
Answer: Its value is 0.0027% (inactive).

Question: For CCC(C)N(C)C(=O)c1cc2ccccc2c(-c2ccccc2Cl)n1 (stereo not given), which “activation” value is on record?
Answer: The value was 1.53% [at 26.5 µM] (inactive).

Question: For CC(=O)OCC[N+](C)(C)C, which “activation” value is on record?
Answer: The value was 1.31% [at 26.5 µM] (inactive).

Question: Which “activation” value does the source give for CCCCC/C=C/CC(=O)OC here?
Answer: Its value is -1.1% (inactive).

Question: For CC(C)Cn1cnc2c(N)nc3ccccc3c21, which activation is on record?
Answer: Its activation is -0.0034% [at 11.8 µM] (inactive).

Question: With Cc1cccc(C)c1NC(=O)c1ccccc1C(=O)O as the molecule, how does the “activation” value read?
Answer: Its value is -1.16% [at 26.5 µM] (inactive).

Question: For O=C1c2ccccc2S(=O)(=O)N1CCCCN1CCN(c2ncccn2)CC1, which “activation” value is on record?
Answer: Its value is -1.11% [at 26.5 µM] (inactive).

Question: Which “activation” value does the source give for COc1cc2c(cc1OC)C(=O)CC2 here?
Answer: The value was 0.389% [at 26.5 µM] (inactive).

Question: With CS(=O)(=O)c1ccc([C@@H](C[C@H]2CCC(=O)C2)C(=O)Nc2cnccn2)cc1Cl as the molecule, how does the “activation” value read?
Answer: Its value is -0.0251% (inactive).

Question: For C=CC(OCC)OCC, which “activation” value is on record?
Answer: Its value is -0.0847% (inactive).

Question: With CN(C)C/C=C(/c1ccc(Br)cc1)c1cccnc1 as the molecule, how does the “activation” value read?
Answer: The value was -0.218% [at 26.5 µM] (inactive).
